Outcome and AC50 data for 22 molecules are collected here from PubChem BioAssay (EPA / NIEHS).

The source made the active and inactive calls. How the source made its calls: active means hit-call score of the fitted dose curve at least 0.9, where 1 is the maximum; inactive means score below 0.9.

Read-out in this assay: Interferon-gamma inducible Protein 10 (IP10), CXCL10 (gene 3627)
Briefly: BSK_BE3C_IP10: BioMAP Diversity Plus: BE3C Assay for Interferon-gamma inducible Protein 10 (IP10) Biomarker Activity (AID 2283034). The note with it: primary human bronchial epithelial cells; actives raise or lower the signal. The method in brief:
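Human primary bronchial epithelial cells were exposed to chemicals for 24 hours, after which IP-10 levels were measured by ELISA. Data were fitted bidirectionally against DMSO, which served as the negative control and activity baseline.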
With `Cc1ccc2nc3sc(=O)sc3nc2c1`, the outcome was inactive.
The same measure, in the same setting: to `OC(Cc1ccccc1Cl)(Cn1cncn1)C1(Cl)CC1` (configuration not stated) belongs “inactive”; to `Cc1ccccc1OP(=O)(Oc1ccccc1)Oc1ccccc1`, “inactive”; to `O=[N+]([O-])c1cccc2ccccc12`, “inactive”.
Still for that read-out and setting: to `Oc1c(Cl)cc(Cl)cc1Cl` belongs “inactive”.
For `CCOC(=O)CCN(SN(C)C(=O)Oc1cccc2c1OC(C)(C)C2)C(C)C`, the concentration at half-maximal activity (AC50) is 14.1 µM (active).
Same read-out and setting: to `OC(Cc1ccccc1Cl)(Cn1[nH]cnc1=S)C1(Cl)CC1` (configuration not stated) belongs 15.8 µM (active).
Take `CCOP(=O)(OCC)SCCSCC`: the result was inactive.
`N#CCCC(Br)(C#N)CBr` (configuration not stated): the AC50 is 28.1 µM (active).
Same read-out and setting: to `Cc1cc(C(C)(C)c2ccc(O)c(C)c2)ccc1O` belongs 10 µM (active).
With `O=C(O)COc1cc(Cl)c(Cl)cc1Cl`, the result was inactive.
Regarding `O=[N+]([O-])c1ccc(Nc2ccccc2)cc1`, the outcome was inactive.
For `Cc1ccccc1OP(=O)(Oc1ccccc1C)Oc1ccccc1C`, the AC50 is 13.3 µM (active).
Same read-out and setting: to `CCOC(=O)C(SP(=S)(OC)OC)c1ccccc1` (configuration not stated) belongs 20 µM (active).
In the case of `CC(C)(C)c1cc([N+](=O)[O-])cc(C(C)(C)C)c1O`, the outcome was inactive.
On the same count and under the same terms, as for `CC1(C)[C@H](C(=O)O[C@H](C#N)c2cccc(Oc3ccccc3)c2)[C@@H]1/C=C(\Cl)C(F)(F)F`, the entry is “inactive”.
As to `c1ccc(-c2cccc(-c3ccccc3)c2)cc1`, the half-maximal activity concentration (AC50) is 14.4 µM (active).
For the molecule `Cc1ccc(OP(=O)(Oc2ccc(C)cc2C)Oc2ccc(C)cc2C)c(C)c1`, the result was inactive.
The same measure, in the same setting: as for `CC(C)(C)c1ccccc1O`, the entry is “inactive”.
Take `O=S(=O)(C(Cl)(Cl)Cl)C(Cl)(Cl)Cl`: the half-maximal activity concentration (AC50) is 2.86 µM (active).
On to `C=CC(Cl)CCl` (configuration not stated), for which the result was inactive.
On to `CCOP(=O)(OCC)OC(=CCl)c1ccc(Cl)cc1Cl`, for which the outcome was inactive.

As a reminder, the AC50 is the concentration giving half of the maximal activity seen.
